# Screens from PubChem BioAssay.
# In the library only some 6.6% were active in any assay of this set; here they are far more common.
# CSC inhib: blocks cancer stem cells; inhibition, % at 7.5 µM; hit rate 1.1% among 300,000; cancer stem cell-like cells viability, luminescence; in the data active = inhibition above about 75%; tested in HMLE shEcad cells
# Mdm2 MdmX PPI: inhibitors of human Mdm2/MdmX interaction | inhibition, % at 8 µM | SaOS-2 split-luciferase Mdm2/MdmX complementation, luminescence | hit rate 3% among 330,000;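 active = inhibition of at least 50% at 8 µM in the primary screen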
# GRIN3A LBD mod: NR3A (human) ligand-binding domain modulation; NR3A LBD differential scanning fluorimetry, Tm shift; 0% = protein alone, 100% = glycine-bound protein; hit rate 2.5% among 340,000; Tm shift relative to glycine control, % at 25 µM;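 active = melting temperature shift of at least 10% of the positive control shift, at one fixed dose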
# Beta cell apopt: blocks beta cell apoptosis; INS-1E cytokine-induced death, ATP luminescence, 48 h; percent of positive-control rescue, neutral wells zero; protection from apoptosis, % (concentration not given with the values); hit rate 0.8% among 300,000;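 active = Every replicate reaches about 75%, or at least half do and their mean reaches it too, limit read from the data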;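 note: 0% = cytokine-treated negative control wells and 100% = positive control rescue; higher means more ATP so stronger rescue from cytokine killing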
# Gli-Sufu antag: antagonists of Gli-Sufu signaling. Sufu-KO-LIGHT fibroblasts, Gli luciferase reporter luminescence. inhibition, % at 5 µM. hit rate 0.74% among 340,000. AID 588413;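 active = inhibition above about 55%, limit read from the data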;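 note: 0% = DMSO-treated cells and 100% = wells with medium but no cells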
# MPTP inh: blocks calcium-induced mitochondrial swelling | isolated mouse mitochondria, Ca2+ swelling absorbance, 30 min | hit rate 1.4% among 360,000 | AID 602449 | inhibition, % at 10 µM;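 active = inhibition of 50% or more, scaled per plate between neutral and stimulator controls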;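 note: 0% = DMSO wells given calcium and 100% = 1 mM EGTA wells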
# Rh123 counter: Rhodamine 123 counter-screen of mitochondrial pore hits; shares compounds with MPTP inh; hit rate 78% among 5,000; inhibition, % at 10 µM; isolated mitochondria, membrane potential, Rhodamine 123 fluorescence; in the data active = inhibition above about 22%;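 note: 0% = DMSO vehicle and 100% = positive control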
# MPTP abs DR: MPTP inhibition, dose response swelling confirmation | hit rate 58% among 780 | IC50, µM | shares compounds with MPTP inh | isolated mitochondria swelling, absorbance; in the data active = IC50 below about 20 µM
# MPTP counter DR: active in counter-screen for permeability transition pore inhibitors | isolated mitochondria counterscreen, fluorescence read-out | shares compounds with MPTP inh | IC50, µM | hit rate 49% among 780 | AID 651564; in the data active = IC50 below about 80 µM
# * marks the source's active call; other numbers are inactive results; i = inactive; / = not tested or not shown.
SMILES,CSC inhib,Mdm2 MdmX PPI,GRIN3A LBD mod,Beta cell apopt,Gli-Sufu antag,MPTP inh,Rh123 counter,others
CCCOC(=O)CSc1nc(N2CCOCC2)c2c(c1C#N)CC(C)(C)OC2,-3,8,1,3,32,-1,/,
CN(Cc1ccccc1)C(=O)[C@@H]1CCCN1C(=O)[C@@H]1CCCN1C(=O)c1ccc(Cl)cc1,/,/,/,/,/,1,/,
CCCCNS(=O)(=O)c1ccc2nc(SCC(N)=O)[nH]c2c1,6,-30,2,-2,-2,0,/,
O=C(Nc1ccc(Cl)cc1)Nc1nnc(Cc2ccc([N+](=O)[O-])cc2)s1,-9,38,0,-3,-10,83*,63*,
CCC(C)c1ccccc1N=Cc1ccc2c(c1)OCO2 (stereo not drawn),/,5,1,-1,18,71*,2,MPTP abs DR=>100;MPTP counter DR=>80
NC1=NC[C@H](Cc2ccc(O)cc2)N1CCC12CC3CC(CC(C3)C1)C2,-7,21,-2,3,38,50*,1,
S=C(Nc1ccc(Cl)cc1)Nc1cccc2cnccc12,52,11,7,91*,8,102*,93*,
CCC(C(=O)c1ccc2ncccc2c1)c1ccccc1 (stereo not drawn),-6,4,2,0,27,6,/,
Cc1c(NC(=O)Nc2ccc(Cl)c(Cl)c2)sc(=S)n1C,30,32,22*,0,-13,51*,64*,
CCn1c(CNS(=O)(=O)c2ccc(Br)cc2)n[nH]c1=S,-6,8,-1,1,-11,0,/,
O=C(Nc1cccc([N+](=O)[O-])c1)c1ccc(CSc2ccccc2)cc1,3,17,31*,1,2,78*,86*,
CCOc1ccc(/C=N/NC(=O)c2cc(-c3ccccc3)nc3ccccc23)cc1O,-5,7,3,1,0,1,/,
COc1ccc(CCNCC(=O)Nc2ccc(C)c(S(=O)(=O)N(C)C)c2)cc1,14,14,0,-5,10,68*,-3,MPTP abs DR=i;MPTP counter DR=74*
NC[C@@H]1O[C@H](C23CC4CC(CC(C4)C2)C3)Cc2c1ccc(O)c2O,40,42,-1,-4,4,94*,-15,
COc1ccc2nc(N3CCCCC3)c(/C=C3\SC(=S)NC3=O)cc2c1,121*,7,-2,18,7,76*,44*,
CC(Cc1cccs1)NC(=S)Nc1ccc(F)cc1 (stereo not drawn),-17,7,-2,1,10,50*,73*,
CCOC(=O)c1sc(NC(=O)Nc2ccc(F)cc2)nc1C,/,-146,0,/,-116,73*,84*,
CC(C)Oc1ccc(N2CC(C(=O)Nc3ccccc3C(=O)NC3CC3)CC2=O)cc1 (stereo not drawn),-10,9,3,/,-8,-1,/,
O=C(Nc1ccccc1)OCc1cnc(Cl)s1,6,22,0,-1,-8,2,/,
COc1cc(OC)cc(C(=O)NC(=S)NNC(=O)[C@H]2C[C@@H]2c2ccccc2)c1,26,-3,-10,4,1,82*,-2,
Cc1cc(C(=O)Nc2ccc(N3CCCC3)c(Cl)c2)ccc1[N+](=O)[O-],33,-9,-25,7,3,80*,86*,
O=c1c(O)c(-c2ccc(O)c(O)c2)oc2cc(O)ccc12,/,/,8,/,-11,-1,/,
CC(C)(C)c1ccc(Oc2ccc(NC(=O)c3cccs3)cn2)cc1,84*,29,3,18,3,54*,44*,
CC(C)(C)NC(=S)NNC(=O)[C@H]1C[C@@H]1c1ccccc1,-7,-8,-1,-2,-21,3,/,
COc1ccc(CCc2nnc(CCC(=O)N(C)Cc3ccnc4ccccc34)o2)cc1,-4,27,0,3,3,79*,30*,
SMILES,CSC inhib,Mdm2 MdmX PPI,GRIN3A LBD mod,Beta cell apopt,Gli-Sufu antag,MPTP inh,Rh123 counter,others
CC1=NN(C(=O)c2ccc(Br)cc2)C(O)(C(F)(F)OC(F)(F)F)C1 (stereo not drawn),38,4,-3,22,-24,68*,78*,
C=CCOC1COC2C(OCC=C)COC12 (stereo not drawn),/,/,0,/,-3,0,/,
COc1ccc(Cc2nnc(NC(=O)Nc3ccc(F)cc3)s2)cc1,/,28,-3,/,-3,4,/,
C/C(=N\NC(=O)c1nn(C)cc1Cl)c1ccncc1,2,13,-2,-5,-2,0,/,
COCCn1c(SCC(=O)Nc2ccccc2C)nc2c(oc3ccccc32)c1=O,14,-5,0,8,8,0,/,
CCCCOc1ccc(CONS(=O)(=O)c2ccc(NC(C)=O)cc2)cc1Cl,43,4,28*,40,46,94*,73*,
COc1cc(/C=C/C(=O)OCC(=O)Nc2cc(C)on2)ccc1OCC#N,/,8,2,/,21,3,/,
Cc1nc(N)nc(N)c1/C=C/C(C)(C)c1ccc(Cl)cc1,/,/,3,/,/,97*,91*,
COc1cccc(S(=O)(=O)N2C[C@H](O)COC[C@H]3O[C@@H](CC(=O)N4CCN(C)CC4)CC[C@@H]32)c1,/,/,/,/,/,-2,/,
c1ccc(-c2ccc(OCCCNC3CCCC3)cc2)cc1,-21,15,1,/,18,88*,-7,MPTP abs DR=5.2*;MPTP counter DR=46*
Cc1ccc(OCc2nc3c4c(ncn3n2)-c2ccccc2CC42CCCC2)cc1,12,18,9,5,4,57*,-8,MPTP abs DR=8.4*;MPTP counter DR=>80
CCCCNc1nc(NCc2ccccc2)nc2ccccc12,/,/,/,/,/,78*,118*,
CC1CCN(c2ccc(S(=O)(=O)N3CCC(C)CC3)cc2N)CC1,8,16,-1,27,40,69*,77*,
COc1cccc(NC(=O)Nc2ccc(C(C)(C)C)cc2)c1,/,-43,18*,/,-83,79*,81*,
CCCCn1c(NC(=O)c2ccco2)c(S(=O)(=O)c2ccc(C)cc2)c2nc3ccccc3nc21,/,/,-1,/,0,22,/,
Cc1c(CC(=O)Nc2ccc(Cl)cc2)sc2ccc(Cl)cc12,1,-1,28*,5,-2,88*,91*,
COc1ccccc1N1CCN(C(=O)c2ccc3c(=O)n(Cc4ccc5c(c4)OCO5)c(=O)[nH]c3c2)CC1,15,33,5,1,4,-1,/,
C=CCn1c(NC(=O)c2ccccc2Cl)c(C#N)c2nc3ccccc3nc21,32,21,3,14,5,74*,79*,
O=S(=O)(c1ccccc1)c1cnn2c(C(F)(F)F)cc(-c3ccccc3)nc12,1,45,-2,-5,7,3,/,
